# Measured values from the supplement of paper PMC8728848.
# The sample as a whole holds a higher share of the strongest signals than the screen did.
# B1: SabA (Helicobacter pylori) (protein)
# chain: MGSSHHHHHHSSGLVPRGSHMENLYFQGEDNGFFVSAGYQIGEAVQMVKNTGELKNLNEKYEQLSQYLNQVASLKQSIQNANNIELVNSSLNYLKSFTNNNYNSTTQSPIFNAVQAVITSVLGFWSLYAGNYFTFFVGKKVGDSGQPASVQGNPPFKTIIENCSGIENCAMDQTTYDKMKKLAEDLQAAQTNSATKGNNLCALSGCAATDSTSNPPNSTVSNALNLAQQLMDLIANTKTAMMWKNIVISGVSNTSGAITSTNYPTQYAVFNNIKAMIPILQQAVTLSQSNHTLSASLQAQATGSQTNPKFAKDIYTFAQNQKQVISYAQDIFNLFNSIPAEQYKYLEKAYLKIPNAGSTPTNPYRQVVNLNQEVQTIKNNVSYYGNRVDAALSVARDVYNLKSNQAEIVTAYNDAKTLSEEISKLPHNQVNTKDIVTLPYDKNAPAAGQSNYQINPEQQSNLNQALAAMSNNPFKKVGMISSQNNNGA
# Columns and labels:
# Assay in all cases: glycan array binding signal (z-score within array); higher = stronger binding
# Conditions in all cases: glycan notation: IUPAC condensed, linker removed
# [1] = target: Gal(b1-4)GlcNAc(b1-3)Gal(b1-4)GlcNAc(b1-2)[Gal(b1-4)GlcNAc(b1-3)Gal(b1-4)GlcNAc(b1-6)]Man(a1-6)[Gal(b1-4)GlcNAc(b1-3)Gal(b1-4)GlcNAc(b1-2)Man(a1-3)]Man(b1-4)GlcNAc(b1-4)GlcNAc
# In short: (§1)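 Negative Z-scores can be read as non-binding. The Z-score is calculated within each array and then averaged across arrays of one protein sequence at different concentrations or buffers and across linkers. Arrays, 3228 in all, were curated from the Consortium for Functional Glycomics database and kept only where the protein sequence was available.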
# [2] = target: Gal(b1-4)GlcNAc(b1-3)Gal(b1-4)GlcNAc(b1-3)Gal(b1-4)GlcNAc(b1-2)Man(a1-3)[Gal(b1-4)GlcNAc(b1-3)Gal(b1-4)GlcNAc(b1-3)Gal(b1-4)GlcNAc(b1-2)Man(a1-6)]Man(b1-4)GlcNAc(b1-4)[Fuc(a1-6)]GlcNAc
# In short: as §1
# [3] = target: Gal(b1-4)GlcNAc(b1-3)Gal(b1-4)GlcNAc(b1-3)Gal(b1-4)GlcNAc(b1-3)Gal(b1-4)GlcNAc(b1-2)Man(a1-3)[Gal(b1-4)GlcNAc(b1-3)Gal(b1-4)GlcNAc(b1-3)Gal(b1-4)GlcNAc(b1-3)Gal(b1-4)GlcNAc(b1-2)Man(a1-6)]Man(b1-4)GlcNAc(b1-4)[Fuc(a1-6)]GlcNAc
# In short: as §1
# [4] = target: Gal(b1-4)GlcNAc(b1-3)Gal(b1-4)GlcNAc(b1-3)Gal(b1-4)GlcNAc(b1-3)Gal(b1-4)GlcNAc(b1-3)Gal(b1-4)GlcNAc(b1-2)[Gal(b1-4)GlcNAc(b1-3)Gal(b1-4)GlcNAc(b1-3)Gal(b1-4)GlcNAc(b1-3)Gal(b1-4)GlcNAc(b1-3)Gal(b1-4)GlcNAc(b1-6)]Man(a1-6)[Gal(b1-4)GlcNAc(b1-3)Gal(b1-4)GlcNAc(b1-3)Gal(b1-4)GlcNAc(b1-3)Gal(b1-4)GlcNAc(b1-3)Gal(b1-4)GlcNAc(b1-2)Man(a1-3)]Man(b1-4)GlcNAc(b1-4)[Fuc(a1-6)]GlcNAc
# In short: as §1
# [5] = target: Gal(b1-4)GlcNAc(b1-3)Gal(b1-4)GlcNAc(b1-6)[Gal(b1-3)]GalNAc
# In short: as §1
# [6] = target: GalNAc(b1-4)Gal(b1-4)Glc
# In short: as §1
# [7] = target: GalNAc(b1-4)GlcNAc
# In short: as §1
# [8] = target: GalNAc(b1-4)GlcNAc(b1-2)Man(a1-3)[GalNAc(b1-4)GlcNAc(b1-2)Man(a1-6)]Man(b1-4)GlcNAc(b1-4)GlcNAc
# In short: as §1
# [9] = target: GalNAc3S(b1-4)[Fuc(a1-3)]GlcNAc
# In short: as §1
# [10] = target: GalNAc6S(b1-4)GlcNAc
# In short: as §1
# [11] = target: GlcA3S(b1-3)Gal(b1-4)GlcNAc(b1-2)Man
# In short: as §1
# [12] = target: GlcNAc(a1-4)Gal(b1-4)GlcNAc(b1-3)Gal(b1-4)Glc
# In short: as §1
# [13] = target: GlcNAc(b1-2)[GlcNAc(b1-4)]Man(a1-3)[GlcNAc(b1-2)Man(a1-6)]Man(b1-4)GlcNAc(b1-4)GlcNAc
# In short: as §1
# [14] = target: GlcNAc(b1-3)Gal(b1-4)GlcNAc(b1-2)Man(a1-3)[GlcNAc(b1-3)Gal(b1-4)GlcNAc(b1-2)Man(a1-6)]Man(b1-4)GlcNAc(b1-4)[Fuc(a1-6)]GlcNAc
# In short: as §1
# [15] = target: GlcNAc(b1-3)GalNAc
# In short: as §1
# [16] = target: GlcNAc(b1-3)Man
# In short: as §1
# [17] = target: GlcNAc(b1-4)Gal(b1-4)GlcNAc
# In short: as §1
# [18] = target: Man(a1-6)Man
# In short: as §1
# [19] = target: Neu5Ac(a2-3)Gal(b1-3)GalNAc
# In short: as §1
# [20] = target: Neu5Ac(a2-3)Gal(b1-3)GlcNAc(b1-2)Man(a1-3)[Neu5Ac(a2-3)Gal(b1-3)GlcNAc(b1-2)Man(a1-6)]Man(b1-4)GlcNAc(b1-4)GlcNAc
# In short: as §1
# [21] = target: Neu5Ac(a2-3)Gal(b1-3)GlcNAc(b1-3)GalNAc
# In short: as §1
# [22] = target: Neu5Ac(a2-3)Gal(b1-3)[Fuc(a1-4)]GlcNAc(b1-3)Gal(b1-3)[Fuc(a1-4)]GlcNAc
# In short: as §1
# [23] = target: Neu5Ac(a2-3)Gal(b1-3)[Neu5Ac(a2-6)]GlcNAc(b1-3)[Fuc(a1-3)[Gal(b1-4)]GlcNAc(b1-6)]Gal(b1-4)Glc
# In short: as §1
# [24] = target: Neu5Ac(a2-3)Gal(b1-4)Glc
# In short: as §1
# [25] = target: Neu5Ac(a2-3)Gal(b1-4)GlcNAc(b1-3)Gal(b1-4)GlcNAc(b1-3)Gal(b1-4)GlcNAc
# In short: as §1
# [26] = target: Neu5Ac(a2-6)Gal(b1-3)GlcNAc(b1-3)[Gal(b1-4)GlcNAc(b1-6)]Gal(b1-4)Glc
# In short: as §1
# [27] = target: Neu5Ac(a2-8)Neu5Ac(a2-3)Gal(b1-4)GlcNAc
# In short: as §1
# [28] = target: Neu5Ac(a2-8)Neu5Ac(a2-8)Neu5Ac
# In short: as §1
# [29] = target: Neu5Gc(a2-3)Gal(b1-4)GlcNAc
# In short: as §1
# [30] = target: Neu5Gc(a2-6)Gal(b1-4)GlcNAc
# In short: as §1
binder,measurement,setting,value
B1,glycan array binding signal (z-score),[1],2.39
same,glycan array binding signal (z-score),[2],-0.537
same,glycan array binding signal (z-score),[3],0.132
same,glycan array binding signal (z-score),[4],-0.103
same,glycan array binding signal (z-score),[5],-0.494
same,glycan array binding signal (z-score),[6],1.6
same,glycan array binding signal (z-score),[7],0.676
same,glycan array binding signal (z-score),[8],2.98
same,glycan array binding signal (z-score),[9],-0.298
same,glycan array binding signal (z-score),[10],0.834
same,glycan array binding signal (z-score),[11],-0.867
same,glycan array binding signal (z-score),[12],-0.716
same,glycan array binding signal (z-score),[13],-0.287
same,glycan array binding signal (z-score),[14],0.826
same,glycan array binding signal (z-score),[15],0.191
same,glycan array binding signal (z-score),[16],1.69
same,glycan array binding signal (z-score),[17],-0.173
same,glycan array binding signal (z-score),[18],-0.738
same,glycan array binding signal (z-score),[19],0.965
same,glycan array binding signal (z-score),[20],1.79
same,glycan array binding signal (z-score),[21],-0.131
same,glycan array binding signal (z-score),[22],0.27
same,glycan array binding signal (z-score),[23],-0.626
same,glycan array binding signal (z-score),[24],2.88
same,glycan array binding signal (z-score),[25],0.051
same,glycan array binding signal (z-score),[26],-0.762
same,glycan array binding signal (z-score),[27],-0.714
same,glycan array binding signal (z-score),[28],-0.39
same,glycan array binding signal (z-score),[29],-0.614
same,glycan array binding signal (z-score),[30],0.779
